Activity calls are given as the source filed them.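 How the source made its calls, unless noted: active means inhibition at or above 50% at 10 µM; inactive means inhibition below 50%.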
Columns and labels:
[1] = inhibitors of TNFa-induced NFkB p65 translocation, primary screen, imaging, HUVEC, MLSMR starter and 10KST1 sets (AID 438;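 active means inhibition above 20% together with a positive visual image hit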;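 further: compound added about 3h40 before a 20 min TNFalpha stimulation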;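 on inhibition: signal is the nuclear over cytoplasmic p65 intensity ratio per well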); details: HUVEC TNFa-induced p65 nuclear translocation; cell count: measured here: nuclei count (cytotoxicity indicator), at 2.08 µM; inhibition: at 2 µM, stronger effect = higher value, 0% TNFa-plus-vehicle, 100% no-TNFa wells
[2] = reduction of polyQ htt aggregates in cells – imaging, exon1htt(103Q)mCFP cells, high-content imaging, primary screen (AID 483;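 active means visual image review flags a hit and inhibition of aggregation exceeds 20%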;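 further: compound exposure lasted 3 days before fixation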;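 on nuclei count: percent of the per-plate median nuclei count of sample wells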); details: exon1htt(103Q)mCFP cell line, aggregate imaging, at 2 µM; inhibition of aggregation: stronger effect = higher value; nuclei count: measured here: cell count, toxicity
[3] = endothelial E-selectin expression blockers – imaging, HUVEC, immunofluorescence, MLSMR starter and 10KST1 sets, primary screen (AID 487;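 active means visually confirmed hit in the image check and inhibition above 20%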;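 on inhibition: signal is fraction of cell area covered by stained E-selectin grains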;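 on nuclei count: 100% = median nuclei count of all wells on the same plate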); details: HUVEC TNFalpha-induced E-selectin immunofluorescence imaging, at 2 µM; inhibition: stronger effect = higher value; nuclei count: measured here: cell number, toxicity
[4] = target: Voltage-gated potassium channel subunit beta-2 (Rattus norvegicus) (UniProt P62483); assay: inhibitors of rat Kvbeta2 reductase activity – biochemical, NADPH fluorescence, primary screen (AID 622;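 active means fluorescence slope higher than the sample average by over 3 SD, cut at about -0.22 in these data, passing the limit was not always enough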;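 further: slope of raw intensity against log time taken from 70 to 1610 s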); details: recombinant KvBeta, 4-cyanobenzaldehyde reduction, at 10 µM, stronger effect = higher value
Voltage-gated potassium channel subunit beta-2 (Rattus norvegicus), sequence (P62483 whole entry, looked up): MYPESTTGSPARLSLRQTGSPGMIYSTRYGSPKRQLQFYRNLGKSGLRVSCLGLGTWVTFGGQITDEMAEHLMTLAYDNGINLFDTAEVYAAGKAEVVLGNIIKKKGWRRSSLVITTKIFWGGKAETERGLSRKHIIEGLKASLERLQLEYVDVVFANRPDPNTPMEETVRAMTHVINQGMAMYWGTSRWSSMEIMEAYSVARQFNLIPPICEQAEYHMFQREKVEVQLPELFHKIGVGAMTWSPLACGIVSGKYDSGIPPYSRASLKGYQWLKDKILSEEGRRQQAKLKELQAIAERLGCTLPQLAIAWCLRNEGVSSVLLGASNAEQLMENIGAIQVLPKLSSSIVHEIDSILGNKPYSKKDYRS

[5] = target: Voltage-gated potassium channel subunit beta-2 (Rattus norvegicus) (UniProt P62483); assay: enhancers of rat Kvbeta2 NADPH turnover – biochemical, NADPH fluorescence, primary screen (AID 623;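 active means NADPH fluorescence slope more negative than the mean of all samples by about 3 SD, 99.7% confidence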;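 further: fluorescence intensity change per second fitted from 20 to 320 s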); details: Recombinant KvBeta, NADPH fluorescence decrease slope, 10 min; at 10 µM; stronger effect = lower value
[6] = target: Alpha-2C adrenergic receptor (Homo sapiens) (UniProt P18825); assay: compounds altering alpha2C-coupled GIRK flux – cell-based, HEK293 alpha2C/GIRK1/2, thallium flux, primary screen (AID 624;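 active means fluorescence slope after compound addition differing from the mean of all screened samples at 99.7% confidence, in either direction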;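 further: slope of fluorescence ratio to pre-addition baseline per second over 15 to 24 s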); details: thallium flux BTC fluorescence, at 10 µM, actives lie on both sides
Alpha-2C adrenergic receptor (Homo sapiens), sequence (P18825 whole entry, looked up): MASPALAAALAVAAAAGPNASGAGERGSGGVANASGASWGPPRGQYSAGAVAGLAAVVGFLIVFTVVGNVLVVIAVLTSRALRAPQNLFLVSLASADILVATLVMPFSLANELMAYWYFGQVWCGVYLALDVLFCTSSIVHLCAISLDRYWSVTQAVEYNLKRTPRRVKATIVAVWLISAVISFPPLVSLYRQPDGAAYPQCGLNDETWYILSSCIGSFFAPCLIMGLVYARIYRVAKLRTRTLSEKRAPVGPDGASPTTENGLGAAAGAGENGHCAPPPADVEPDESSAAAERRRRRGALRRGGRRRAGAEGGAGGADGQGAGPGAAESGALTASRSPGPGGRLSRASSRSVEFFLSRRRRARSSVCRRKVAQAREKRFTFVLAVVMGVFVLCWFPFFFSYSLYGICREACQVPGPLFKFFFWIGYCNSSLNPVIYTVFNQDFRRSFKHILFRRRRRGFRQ

[7] = blockers of RIG-like receptor reporter activation – cell-based, Sendai virus stimulus, luciferase, 10K MLSCN set, TLR/RLR signaling modifier project, primary screen (AID 602276); details: HEK293 RL24 IRF3 luciferase reporter, at 10 µM, stronger effect = higher value;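 further: firefly luciferase from ISG56 promoter only with Renilla not read in this screen; 0% = Sendai virus plus DMSO and 100% = medium plus DMSO without virus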
[8] = TLR3 IRF3 reporter activation blockers – cell-based, poly I:C stimulus, luciferase, 10K MLSCN set, primary screen (AID 602277;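 active means inhibition of the reporter signal at or above 50%; inactive means inhibition below 50%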); details: HEK293-TLR3 RL24 IRF3 luciferase reporter, at 10 µM, stronger effect = higher value

Structure (SMILES)	cell count [1]	inhibition [1]	inhibition of aggregation [2]	nuclei count [2] [%]	inhibition [3]	nuclei count [3] [%]	fluorescence slope [4]	NADPH fluorescence slope [5]	slope [6]	inhibition [7]	inhibition [8]
O=C(Cn1cnc2c(nnn2-c2ccc(F)cc2)c1=O)N1CCCc2ccccc21	654	0.4% (inactive)	-21.9% (inactive)	130	1.5% (inactive)	102	-0.523 (inactive)	-1.6e-06 (inactive)	0.00588 (inactive)	14% (inactive)	12.1% (inactive)
O=C(CN1C(=O)CCS(=O)(=O)c2ccccc21)Nc1cccc(F)c1	383	-6.8% (inactive)	-2.1% (inactive)	113	-27.1% (inactive)	135	-0.335 (inactive)	-4.5e-05 (inactive)	0.00547 (inactive)	1.07% (inactive)	10.8% (inactive)
CCOC(=O)c1oc2ccccc2c1CSc1nnnn1-c1ccc(C)cc1	371	-3.4% (inactive)	8.2% (inactive)	88.1	-60.7% (inactive)	106	-0.613 (inactive)	-2.5e-05 (inactive)	0.00768 (inactive)	-16.8% (inactive)	1.2% (inactive)
CC(=O)c1cnc2cc(-c3ccccc3)nn2c1C	283	7.2% (inactive)	26.1% (inactive)	84.2	-84.1% (inactive)	97.5	-0.343 (inactive)	-5.4e-05 (inactive)	0.00763 (inactive)	-65.5% (inactive)	-115% (inactive)
COCCn1c(SCc2csc(-c3ccccc3)n2)nc2ccccc21	639	7.2% (inactive)	-4% (inactive)	97.2	-24.6% (inactive)	96.8	-0.456 (inactive)	7.6e-05 (inactive)	0.00574 (inactive)	1.52% (inactive)	-1.01% (inactive)
CCOCCOc1nc2c(c(=O)n(C)c(=O)n2C)n1Cc1ccc(C)cc1	830	2.3% (inactive)	-33.5% (inactive)	102	-35.1% (inactive)	114	-0.46 (inactive)	5.4e-05 (inactive)	0.00568 (inactive)	-11.5% (inactive)	-21.6% (inactive)
COc1cc(OC)c2c(c1)OC(c1ccc(OC)c(OC)c1)C(O)C2=O (stereo not given)	524	2.6% (inactive)	-8.9% (inactive)	104	-60% (inactive)	115	-0.5 (inactive)	-2.5e-05 (inactive)	0.00643 (inactive)	10.3% (inactive)	3.76% (inactive)
O=C(c1ccc(S(=O)(=O)N2CCOCC2)cc1)N(c1ccc(F)cc1)C1C=CS(=O)(=O)C1 (stereo not given)	774	-19.7% (inactive)	30.2% (inactive)	111	-74.8% (inactive)	107	-0.288 (inactive)	1.6e-05 (inactive)	0.0046 (inactive)	3.76% (inactive)	13.3% (inactive)
O=C(NCc1ccccc1)c1ccc(OC2CSC2)cc1	655	-30.1% (inactive)	9.3% (inactive)	97.9	-45.7% (inactive)	108	-0.486 (inactive)	-4.6e-05 (inactive)	0.00606 (inactive)	-8.59% (inactive)	-14.1% (inactive)
Cc1ccc(-n2nnnc2SCC(=O)c2cc(C)n(-c3cc(C)on3)c2C)cc1	844	-12.4% (inactive)	-7.8% (inactive)	101	-36.4% (inactive)	106	-0.595 (inactive)	8.7e-07 (inactive)	0.00585 (inactive)	12.6% (inactive)	18.7% (inactive)
COc1cc(S(=O)(=O)N2CCOCC2)ccc1NC(=O)COC(=O)C12CC3CC(CC(C3)C1)C2	533	-24.9% (inactive)	-8.6% (inactive)	108	27.1% (inactive)	89.4	-0.258 (inactive)	2.4e-06 (inactive)	0.00665 (inactive)	8.59% (inactive)	19.8% (inactive)
O=C(CSc1nccn1Cc1ccccc1)Nc1nccs1	388	-0.7% (inactive)	10.4% (inactive)	83.7	-16.7% (inactive)	118	-0.512 (inactive)	-2.7e-05 (inactive)	0.00698 (inactive)	-30.1% (inactive)	-82.1% (inactive)
COc1ccc(C(=O)Oc2c(CN3CCOCC3)cc(Cl)c3cccnc23)cc1OC	601	-2.4% (inactive)	-3.9% (inactive)	100	-53.1% (inactive)	111	-0.533 (inactive)	-2.5e-05 (inactive)	0.00812 (inactive)	-3.08% (inactive)	30.9% (inactive)
CCOC(=O)N1CCC(N2C(=O)c3ccc(C(=O)NCc4ccco4)cc3C2=O)CC1	646	-6.1% (inactive)	0.7% (inactive)	96.3	-40.8% (inactive)	126	-0.59 (inactive)	-2.2e-06 (inactive)	0.00518 (inactive)	7.39% (inactive)	26.2% (inactive)
CCn1c(SCC(=O)Nc2cc(C)ccc2C)nc2c(c1=O)SC(C)C2 (stereo not given)	680	-8.2% (inactive)	-17.3% (inactive)	98	-39.2% (inactive)	110	-0.584 (inactive)	-2.9e-05 (inactive)	0.0063 (inactive)	-13.9% (inactive)	2.03% (inactive)
COc1cccc(C2=NOC(C(=O)N3CCN(c4ccccc4)CC3)C2)c1OC (stereo not given)	471	15% (inactive)	6.5% (inactive)	113	8% (inactive)	99.4	-0.536 (inactive)	-8.8e-06 (inactive)	0.00606 (inactive)	19% (inactive)	6.35% (inactive)
Cn1c(=N)c(S(=O)(=O)c2ccc(Cl)cc2)cc2c(=O)n3ccccc3nc21	294	1.6% (inactive)	-0.4% (inactive)	97.1	10.2% (inactive)	94.5	-0.405 (inactive)	-4.7e-05 (inactive)	0.00398 (inactive)	8.16% (inactive)	40.1% (inactive)
CCC(C)NC(=O)c1cn(CC)c2ccc(S(=O)(=O)N(C)C)cc2c1=O (stereo not given)	603	-11.6% (inactive)	-11.6% (inactive)	111	-70.7% (inactive)	125	-0.376 (inactive)	1.4e-05 (inactive)	0.00604 (inactive)	19.1% (inactive)	29.7% (inactive)
CCc1ccc(CCC(=O)Nc2ccc(C)c(C)c2)o1	255	5.2% (inactive)	-4.6% (inactive)	80.2	-34.3% (inactive)	99.6	-0.4 (inactive)	-5.2e-05 (inactive)	0.006 (inactive)	-22.6% (inactive)	-50% (inactive)
CC(=O)Nc1c(C(=O)C2CC2)oc2ccccc12	514	2.2% (inactive)	-10.5% (inactive)	102	-8.1% (inactive)	117	-0.448 (inactive)	-2.5e-05 (inactive)	0.00698 (inactive)	-3.28% (inactive)	2.69% (inactive)
CCN(Cc1nc2ccccc2c(=O)[nH]1)Cc1cc(=O)oc2cc(C)c(C)cc12	288	6.6% (inactive)	0.4% (inactive)	107	-33.2% (inactive)	126	-0.435 (inactive)	-4.6e-05 (inactive)	0.00456 (inactive)	5.41% (inactive)	8.19% (inactive)
CCOC(=O)CSc1nnc(CCc2nc3ccccc3[nH]2)n1C	349	-1% (inactive)	23.8% (inactive)	73	12.7% (inactive)	93.2	-0.441 (inactive)	-2.8e-05 (inactive)	0.00684 (inactive)	-7.44% (inactive)	100% (active)
CCOc1ccc(N2C(N)=NC(N)=NC2(C)C)cc1	401	2.5% (inactive)	5.2% (inactive)	103	-19.5% (inactive)	105	-0.644 (inactive)	5.9e-05 (inactive)	0.00717 (inactive)	11.2% (inactive)	26.1% (inactive)
Cc1noc(C)c1CSc1nnc2scc(-c3ccc(Cl)cc3)n12	339	-0.4% (inactive)	-18.6% (inactive)	120	-88.2% (inactive)	122	-0.52 (inactive)	-2.1e-05 (inactive)	0.00506 (inactive)	-1.42% (inactive)	6.73% (inactive)
O=C(CN1CCN(c2cccc(Cl)c2)CC1)N1CCCC1	330	-8.7% (inactive)	19.2% (inactive)	73	-69% (inactive)	87.6	-0.581 (inactive)	-1.8e-05 (inactive)	0.00658 (inactive)	-11.1% (inactive)	-35.4% (inactive)

— PubChem BioAssay
